# Source: PubChem BioAssay
# This is a sample that favours compounds with a hit; in the whole collection about 11% have one here.
# ALDH1A1 inh – blocks purified human ALDH1A1 activity | Purified ALDH1A1, NADH fluorescence, propionaldehyde substrate | actives 7.3% (n = 220,000) | P00352 | AID 1030 | Potency, µM (series often up to 75.3 µM), without a hit: at the top dose activity, negative = inhibition, hits mostly inhibitors;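 further: potency means the concentration at half of the fitted maximal effect; plate controls were no enzyme wells and a reference inhibitor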
# Target sequence (P00352 whole entry, looked up): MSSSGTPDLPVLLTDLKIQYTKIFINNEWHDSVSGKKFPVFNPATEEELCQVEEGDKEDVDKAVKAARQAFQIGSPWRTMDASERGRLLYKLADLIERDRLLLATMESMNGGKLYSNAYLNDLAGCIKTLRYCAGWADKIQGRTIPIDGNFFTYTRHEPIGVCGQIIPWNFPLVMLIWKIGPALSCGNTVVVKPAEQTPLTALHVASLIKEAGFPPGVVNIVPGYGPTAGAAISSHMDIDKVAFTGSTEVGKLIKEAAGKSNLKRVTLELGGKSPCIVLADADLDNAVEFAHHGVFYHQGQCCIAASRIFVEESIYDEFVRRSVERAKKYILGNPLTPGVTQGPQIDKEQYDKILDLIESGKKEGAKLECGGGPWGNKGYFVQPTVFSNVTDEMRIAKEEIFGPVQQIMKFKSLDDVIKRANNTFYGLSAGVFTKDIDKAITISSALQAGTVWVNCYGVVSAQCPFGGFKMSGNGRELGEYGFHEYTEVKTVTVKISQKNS
# PNC assembly inh – blocks assembly of the perinucleolar compartment | PC3M PTB-GFP, PNC prevalence imaging, 16 h; hits give low values | activity change (PNC), negative = inhibition, % at 10 µM | actives 3.1% (n = 140,000) | AID 2417;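 active means readout at or below -70, meaning at least 70% loss of cells showing the perinucleolar compartment, a nuclear body marking cancer cells; inconclusive means readout between -30 and a set limit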;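 further: plate controls were DMSO wells for no effect and camptothecin positive control wells for full effect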
#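 Compounds are pinned in duplicate onto adhered PC3M cells stably expressing GFP-tagged PTB and incubated 16 h at 37 C. Cells are then fixed, nuclei stained with Hoechst, and PNC-positive cells counted.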
# HPGD inh – blocks human HPGD enzyme activity. P15428. purified HPGD, NADH fluorescence kinetic, PGE2 substrate. Potency, µM, for inactives: at the top dose activity change, negative = inhibition, most hits filed as inhibitors. actives 4.3% (n = 150,000); further: potency means the concentration at half of the fitted maximal effect
#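 20 nM HPGD preincubated 15 min at room temperature with compound in 50 mM Tris-HCl pH 8, 0.01% Tween 20. Started with 1 mM NAD+ and 30 uM prostaglandin E2; NADH fluorescence (360/450 nm) read 5 times over 30-s intervals, last minus first.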
# An asterisk follows results filed as active; ? = inconclusive; · = not tested or not shown; [ ] = another dose, or the depositor's remark. Unless noted, the call rests on the fitted dose curve; in most records, active means well fitted inhibition curve with a large enough effect (not every such curve was filed as active); inconclusive means small, poorly fitted or top-dose-only effect, or another doubt; inactive means no such curve, though single readings can be large or run the other way. Unless noted, on the % scale 0 is the no-effect control and ±100 the full control effect.
SMILES,ALDH1A1 inh,PNC assembly inh,HPGD inh
CC(C)CN(C(=O)CN1CCN(c2ccccc2O)CC1)c1c(N)n(CC(C)C)c(=O)[nH]c1=O,-9%,-86*,-17%
CC1CCc2sc(C(=O)NN=C3CCC(c4ccccc4)CC3)cc2C1 (stereo not drawn),1.3µM*,44,-16%
O=C(/C(=C/c1ccccc1Cl)c1ccccc1)N1CCOCC1,-1%,?,-12%
Cc1cccn2cc(CNS(=O)(=O)c3cccc(F)c3)nc12,-16%,?,-2%
CC1(C)CC(=O)C2=C(C1)OC(N)=C(C#N)C2c1ccc(OC(=O)N2CCOCC2)cc1 (stereo not drawn),3.2µM*,?,-16%
C#CCNc1nc(C)nc2c1nnn2Cc1ccccc1F,11µM*,?,-4%
O=C(CSc1ccc(-c2cccc([N+](=O)[O-])c2)nn1)NC1CCCC1,1%,·,·
CC(C)(C)c1nn2cnnc2n(/N=C/c2cccc3ccccc23)c1=O,17%,2,-6%
COc1ccc(CCNc2oc(COc3ccc(Br)cc3)nc2C#N)cc1OC,4%,-6,-12%
Cc1ccccc1NC(=O)N1CCN(S(=O)(=O)c2ccccc2)CC1,-3%,·,·
C=CCOn1c(=O)c(-c2cc3ccccc3o2)[n+]([O-])c2ccccc21,8%,-15,·
S=C(Nc1cccc(Br)c1)c1ccccc1,3%,?,13µM*
Cc1ccc(-c2nc3ccccc3s2)cc1NC(=S)NC(=O)c1ccccc1,10µM*,23,-12%
Cn1cc(/C=C2\SC(=O)NC2=S)c2ccccc21,1.4µM*,·,·
CCOC(=O)C1CCCN(C2CC(=O)N(c3ccc(C(C)C)cc3)C2=O)C1 (stereo not drawn),10µM*,·,·
CC1=C(C(=O)Nc2ccc(C)cc2C)C(c2cccs2)NC(=S)N1 (stereo not drawn),?,-18,-7%
O=C(CSCc1ccccc1Cl)Nc1c[nH]c(=O)[nH]c1=O,-1%,-7,-12%
COc1ccc(CCN2C(=O)CC(Sc3ncccc3C(=O)O)C2=O)cc1OC (stereo not drawn),3.5µM*,?,-12%
Cc1ccc(N(CC(O)Cn2nc(C)cc2C)S(=O)(=O)c2ccc3ccccc3c2)cc1 (stereo not drawn),?,?,-9%
O=C(/C=C/c1ccco1)Nc1sc2c(c1C(=O)O)CCC2,4%,32,-18%
CC(=O)Nc1cccc(C(=O)/C=C/c2ccco2)c1,10µM*,22,?
COc1ccc2c(c1OC)C(=O)OC2Nc1ncccc1C (stereo not drawn),0%,35,-14%
CC1=CC(C)(C)NC(=S)N1c1cccc2ccccc12,22µM*,0,1%
COc1cccc(-n2nnc3c(=O)n(CC(=O)N4CCCCC4)cnc32)c1,-3%,4,?
CCC1=C(OC(=O)N(CC)CC)N2C(=O)OC(=NCC3CC3)[C@]2(C)[C@H]2C1=CC[C@H]1C(=O)N(c3ccccc3)C(=O)[C@H]12,-11%,·,-16%
SMILES,ALDH1A1 inh,PNC assembly inh,HPGD inh
CCNS(=O)(=O)c1ccc(CCC(=O)O)cc1,22%,·,·
CC(C)Cc1nnc(NC(=O)CS(=O)(=O)Cc2ccccc2)s1,?,-18,-28%
Cc1sc2ncnc(NCC(c3ccco3)N3CCCC3)c2c1C (stereo not drawn),0%,-11,0%
Cc1cc(C)cc(Oc2nc(-c3ccccc3)cc(C)c2S(C)(=O)=O)c1,14µM*,-112*,?
O=C(O/N=C\c1ccc(N2CCOCC2)c([N+](=O)[O-])c1)c1ccccc1Cl,1.6µM*,81,-15%
Cc1cnc(C(=O)OCC(=O)Nc2ccc(C)c(S(=O)(=O)N3CCCCC3)c2)cn1,-8%,?,-12%
CCCCc1c(C)nc2ccccc2c1SCCC#N,7.1µM*,28,-26%
COc1ccc2c(C)cc(C)nc2n1,7%[13.5 µM],·,-4%
COc1cccc(CSc2nc3ccccc3cc2C=O)c1,?,?,13µM*
Cc1onc(-c2ccc(Cl)cc2Cl)c1-c1csc(N/N=C/c2ccccc2Cl)n1,-5%,·,·
COn1c2c(c3c4nonc4ccc31)CCCC2,?,24,?
Cn1c(=O)n(C)c2cc(NC(=O)CCl)ccc21,0.71µM*,?,-13%
CC(C)(C)c1cc(=O)n(-c2ccccc2)[nH]1,?,13,-19%
CC1CCCCN1C(=O)CSc1nnc(CSc2ncccn2)n1C (stereo not drawn),4%,7,-10%
Cn1nnnc1SCc1c(F)cccc1F,?,-10,0%
CC(NC(=O)Nn1cnnc1)(C(F)(F)F)C(F)(F)F,-6%,35,-12%
O=C(Cc1cccs1)N/N=C\c1ccc([N+](=O)[O-])s1,13µM*,·,·
CCOC(=O)c1c(NC(=O)CN(CC)CC)sc2c1CCN(C(=O)OCC)C2,?,-13,?
Nc1nc2n(n1)C1(CCCCC1)C1=C(CCCC1)N2,?,14,-1%
Cc1ccc(C(=O)N2CCN(c3ccc(NC(=O)c4ccc(Br)o4)cc3)CC2)cc1,?,6,-27%
COc1ccc2c(c1OC)C(=O)OC2Nn1cncn1 (stereo not drawn),?,-94*,-26%
CC(/C=C/c1ccc(O)cc1)=N/O,-9%,?,-19%
CCn1c(N)c(C(=O)NCCCOC)sc1=S,3.2µM*,?,14µM*
Cc1sc(NC(=O)Cn2c(=O)oc3ccccc32)nc1-c1ccc(Cl)cc1,6%,15,-7%
C[C@@H]1CCN=C(N)S1,-7%,·,-4%
SMILES,ALDH1A1 inh,PNC assembly inh,HPGD inh
CN1CCN(NC(=O)c2cccc(Br)c2)CC1,14%,?,-2%
O=C(c1ccc2c(c1)OCO2)C1CCCN(C(=O)NCc2ccccc2)C1 (stereo not drawn),-8%,·,·
CC1(O)CC(=O)N(c2ccccc2)O1 (stereo not drawn),22µM*,-13,-10%
CSc1nc(N(C)C)nc(N(C)C#N)n1,4%,·,·
CCCn1c2ccccc2c2nnc(SCC(=O)Nc3ncccn3)nc21,7.1µM*,?,-38%
CCOc1ccc(NC(=O)CC)cc1,13%,·,·
Cc1cccc(-c2n[nH]c(=S)n2C)c1,13%,·,·
O=C(NC(=S)Nc1ccc(N2CCCCC2)cc1)c1ccco1,?,-25,18µM*
O=C(NNc1c(Cl)cncc1Cl)c1sccc1Cl,6%,·,·
CC(=O)OC[C@@H]1O[C@@H](O/N=C2/C[C@@H](O)[C@@H](O)[C@@H]3[C@@H]4C(=O)N(C[C@@H]5CCCO5)C(=O)[C@H]4CC[C@H]23)[C@H](OC(C)=O)[C@H](OC(C)=O)[C@@H]1OC(C)=O,16%[13.5 µM],·,·
Cc1cccc(NC(=O)C(NS(=O)(=O)c2ccc3c(c2)CCC(=O)N3)c2ccccc2)n1 (stereo not drawn),?,?,-16%
Cc1ccccc1S(=O)(=O)Cc1ccc(C(=O)NCCCOC(C)C)o1,?,-7,1%
O=C(NC1CCN(Cc2ccccc2)C1)c1ccc(Cc2nc3ccccc3[nH]2)cc1 (stereo not drawn),3%,·,-5%
CN(Cc1cnn(C)c1)C(=O)c1cc2ccccc2oc1=O,0%,24,-22%
COc1ccccc1N1CCN(C(=O)CSc2nc3ccccc3[nH]2)CC1,10%,?,-3%
O=c1c2c(nc3n1CCCCC3)-c1ccccc1CC21CCCC1,0.63µM*,0,-14%
